Shiga inhibitor – Shiga toxin inhibition | Vero cells, Shiga toxin protein synthesis inhibition reporter | inhibition, % at 38.7 µM | 290,000 tested, 9.2% active | AID 2315; in the data active = inhibition mostly above about 28%, no sharp cut-off; inactive = mostly below about 43%
Pf growth 96h – inhibits malaria parasite growth, 96 h | P. falciparum luciferase reporter growth, 96 h | Potency, µM (highest dose often 28.7 µM), actives largely listed as inhibitors | 320,000 tested, 6.9% active | AID 504834
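Cell-based qHTS: luciferase-tagged P. falciparum in erythrocytes (2% hematocrit, 0.05% parasitemia final) incubated with compounds for 96 hours, 37 C, 5% CO2; luciferase detection reagent then added and luminescence measured.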
Cycloheximide cs – affects cycloheximide protein synthesis inhibition readout, counter-screen; 300,000 tested, 12% active; max response, %; AID 2314; cell reporter, cycloheximide protein synthesis inhibition counterscreen; in the data active = max response mostly above about 13%, no sharp cut-off; inactive = mostly below about 14%; also: read at 38.3 µM for the half of the compounds with a filed dose
NS1 function inh – blocks influenza NS1 protein function; Potency, µM (series often up to 46.1 µM); 270,000 tested, 0.4% active; AID 2326; calls by dose curve; also: actives are rising curves; nearly all actives have a fitted effect of over 50% in size
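A cell-based growth assay was used: compounds that relieve NS1-induced slow growth of budding yeast raise OD600. Assay medium was yeast nitrogen base with ammonium sulphate and -URA supplement, pH 6.0, with 2% galactose.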
Pf growth 48h – inhibits P. falciparum growth in the first generation, 48 h; AID 504832; P. falciparum luciferase growth in erythrocytes, 48 h; 310,000 tested, 5.9% active; Potency, µM (series often up to 28.7 µM), most hits filed as inhibitors
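Cell-based growth assay: transgenic P. falciparum expressing firefly luciferase, cultured in red cells within RPMI 1640 containing 0.5% w/v Albumax, 24 mM bicarbonate and gentamycin. A drop in luciferase activity indicates inhibition.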
Large screens that a line does not name were inactive. An excerpt weighted towards active compounds, which were near 21% of everything screened. Unless noted, calls follow the shape of the dose curve; as a rule, active = well fitted inhibition curve with a large enough effect; inconclusive = small, poorly fitted or top-dose-only effect, or another doubt; inactive = no such curve, though single readings can be large or run the other way.

COc1ccccc1NC(=O)CN1C(=O)CC(C)S(=O)(=O)c2ccccc21 (configuration not stated)	none
CC(C)N(CC(=O)Nc1ccc(Cl)cc1C(F)(F)F)C(=O)CCl	Cycloheximide cs 21 (no result: NS1 function inh)
Cc1ccc(-c2nnc(-c3ccccc3Br)o2)cc1	Cycloheximide cs 38 (no result: Shiga inhibitor)
O=C(CSc1nc2ccccc2c(=O)n1CC1CCCCC1)N1CCOCC1	Pf growth 96h 13µM, Pf growth 48h 9.3µM
COC(=O)c1ccc(NC(=O)Nc2ccc(OC)cc2)cc1	Shiga inhibitor 60
O=C(CN1CC(c2ccccc2)CC1=O)Nc1ccccc1 (configuration not stated)	none
O=C(NCc1ccccc1F)c1ccc2c(c1)OCCO2	Cycloheximide cs 22.8 (no result: Shiga inhibitor)
Cc1cccc(NCc2nc3ccccc3n2C)c1	none (no result: Pf growth 96h)
Cc1nc(N2CCN(c3ccccn3)CC2)c2c(C)c(C(=O)Nc3ccc(Br)cc3C)sc2n1	Pf growth 48h 2.9µM
O=C(c1cc(-c2ccccc2)on1)N1CCN(c2ccccc2)CC1	none
CCc1sc(C(=O)Nc2ccc(NC(C)=O)cc2)cc1C	none
C=CCn1c(SCC(=O)Nc2c(C)n(C)n(-c3ccccc3)c2=O)nc2sc(C)c(-c3ccccc3)c2c1=O	none
COc1cccc(-n2cnnc2SCC(=O)NC2CC2)c1	none (no result: Shiga inhibitor, Cycloheximide cs, NS1 function inh)
Cc1nn(-c2ccccc2)c(C)c1/C=N/n1cnnc1	Pf growth 96h inconclusive (no result: NS1 function inh)
CCCC1(C)NC(=O)c2ccccc2O1 (configuration not stated)	Pf growth 96h inconclusive
CCOC(=O)c1sc(=S)n(-c2ccc(C)cc2)c1SC	Pf growth 96h 0.47µM, Pf growth 48h 1.2µM
CCc1ccc(/C=C2/SC(=S)N(CCC(=O)Nc3cccnc3)C2=O)cc1	Pf growth 96h inconclusive
CC(=O)Nc1cccc(C(=O)OCc2csc(CC(=O)Nc3ccccc3C)n2)c1	Pf growth 96h inconclusive, Pf growth 48h 9.3µM (no result: Shiga inhibitor, Cycloheximide cs, NS1 function inh)
CC1CC=CC2C1C(=O)N(Cc1ccccc1)C2c1ccc2ccccc2c1Br (configuration not stated)	none (no result: Pf growth 96h, NS1 function inh, Pf growth 48h)
O=C(CCCn1c(SCC(=O)c2ccc(O)c(O)c2)nc2ccccc2c1=O)NCC1CCCO1 (configuration not stated)	Pf growth 96h inconclusive, Pf growth 48h 9.3µM
CCN(CCCNC(=O)CC(C(=O)N1CCc2ccccc21)n1ccnc1)c1cccc(C)c1 (configuration not stated)	Pf growth 96h inconclusive, Pf growth 48h 10µM
CN(C)CCCN1C(=O)C(=O)/C(=C(/O)c2ccc3c(c2)OCCO3)C1c1ccco1 (configuration not stated)	Pf growth 96h inconclusive
COC(=O)C/C=C/[C@@H](C)[C@@H](/C=N/OC[C@@H](C)[C@H](OCc1ccccc1)C(C)C)NS(=O)(=O)c1ccc(C)cc1	Pf growth 96h 9.28µM, Pf growth 48h 13.1µM
CC(C)(C)C(=O)Nc1ccccc1N1CCN(c2ccc(F)cc2)CC1	Pf growth 48h inconclusive
Cc1cc2n(n1)C(c1ccccc1)CC(c1ccc(Br)cc1)=N2 (configuration not stated)	Shiga inhibitor 29, Cycloheximide cs 37, Pf growth 48h inconclusive
Cc1ccc(S(=O)(=O)Nc2cccc(C(=O)NCc3ccc(S(N)(=O)=O)cc3)c2)cc1	none
CN(CCNC(=O)c1cccc(N2CCCC2=O)c1)Cc1ccccc1	none (no result: Pf growth 48h)
CCCC(C)C(=O)Nc1nc(C)c(-c2csc(Nc3cc(Cl)ccc3C)n2)s1 (configuration not stated)	Pf growth 96h inconclusive, Pf growth 48h inconclusive
O=C(NCCN1CCOCC1)c1csc2c1CCCC2	none
CCS(=O)(=O)N1Cc2ccccc2CC1C(=O)Nc1nc2ccc(C)cc2s1 (configuration not stated)	Shiga inhibitor 68, Cycloheximide cs 39
CCN(CC)C(=O)c1ccc(-c2ccccc2)cc1	Shiga inhibitor active, Pf growth 96h inconclusive, Cycloheximide cs 16, Pf growth 48h inconclusive
Cc1c(C(=O)Nc2ccccc2)csc1-c1ccccc1	Shiga inhibitor 40, Pf growth 96h inconclusive, Cycloheximide cs 36
O=C(Nc1ccc2c(c1)OCCO2)c1cccc(Cl)c1Cl	Shiga inhibitor 93, Cycloheximide cs 43
C=CCn1c(=O)c2c(nc3n2CCCN3Cc2ccccc2)n(C)c1=O	Pf growth 48h inconclusive
COc1ccccc1-c1ccc(=O)n(CC(=O)NC(C)(C)C)n1	Pf growth 96h 7.38µM
COc1ccc(C(=O)CSc2nc(C(C)(C)C)nc3ccccc23)cc1	Pf growth 48h inconclusive
COC(=O)[C@@]12CCCN1[C@H](c1ccc(SC3CCCCC3)cc1)[C@H]1C(=O)N(C)C(=O)[C@H]12	Pf growth 96h inconclusive, Pf growth 48h 10µM (no result: Shiga inhibitor, Cycloheximide cs, NS1 function inh)
Cc1nnc(NC(=O)CSc2nccn2Cc2ccccc2)s1	none
CC(C)(CO)CNC(=O)CCc1nnc(Cc2ccc(-c3ccccc3)cc2)o1	Pf growth 48h inconclusive
COc1ccc(-n2nnc3c(=O)n(Cc4cc(C)ccc4C)cnc32)cc1	Pf growth 96h 5.2µM
O=C(c1cc2nc(-c3ccccc3)cc(-c3ccccc3)n2n1)N1CCN(C(=O)c2ccco2)CC1	Pf growth 48h inconclusive
Cc1cc2cc(CNC(=O)Nc3ccccc3)ccc2n1C	Shiga inhibitor 48, Cycloheximide cs 18, NS1 function inh inconclusive
CN(CCC#N)C(=O)COC(=O)c1c2c(nc3ccccc13)/C(=C/c1ccco1)CC2	Cycloheximide cs 38, NS1 function inh inconclusive
CN(Cc1cnccn1)Cc1c(C(=O)N2CCc3ccccc3C2)nc2ccc(Cl)cn12	Pf growth 96h inconclusive, Pf growth 48h 12µM
O=C(Nc1ccccc1F)c1ccc(Cn2cc(Cl)cn2)cc1	Cycloheximide cs 28
Brc1ccccc1-c1nc(-c2ccccc2)no1	Shiga inhibitor 79, Cycloheximide cs 55
COc1cc(NC(=S)NC(=O)c2ccco2)ccc1NC(=O)C(C)C	Pf growth 96h inconclusive
N#C/C(=C\c1ccc(OCc2ccccc2)cc1)C(=O)Nc1nc2c(s1)CCN(Cc1ccccc1)C2	Pf growth 96h inconclusive, Cycloheximide cs 20, Pf growth 48h 8.3µM
CC1CCN(CC(O)Cn2c3ccccc3c3ccccc32)CC1 (configuration not stated)	Pf growth 96h inconclusive, Pf growth 48h inconclusive
CCCCCCCNC(=O)C1(CC2CC(c3ccc(Cl)cc3)=NO2)CCNCC1 (configuration not stated)	Pf growth 96h 6.6µM
COc1cc(/C=C/C(=O)O)cc(S(=O)(=O)N2CCc3ccccc3C2)c1OC	none
COc1ccc(Nc2nc(N)nc(CSC(=S)N3CCN(C)CC3)n2)cc1	Pf growth 96h inconclusive, Cycloheximide cs 17
C=CCn1cnc2c(c1=O)c1nc3ccccc3nc1n2-c1ccc(C)cc1	Pf growth 96h inconclusive
CC(=O)Nc1ccc(C(=O)CSc2nnnn2C(C)C)cc1	Shiga inhibitor 80.5, Pf growth 96h inconclusive, Cycloheximide cs 21.3
Cc1cc(N2CCOCC2)nc2ccc(NC(=O)CCC(=O)N3CCN(c4ccccc4F)CC3)cc12	Cycloheximide cs 22
COc1cc(CNC(=O)c2ccccc2NC(=O)C2=C(C)OCCS2)cc(OC)c1OC	Pf growth 96h inconclusive, Pf growth 48h 13.1µM
Cc1ccc(NC(=O)[C@@]2(CC(=O)O)CC(/C=C/c3ccccc3)=NO2)c(C)c1	none
Cc1ccc(C(=O)COC(=O)c2cnccn2)cc1	none (no result: Pf growth 96h)
Cc1nc(-c2ccc(S(=O)(=O)N3CCCCCC3)cc2)cs1	Shiga inhibitor 99.7, Cycloheximide cs 21.1
